Test results published in ChEMBL document CHEMBL3433997, “St. Jude Leishmania screening dataset” (2016).
Where “and” joins values, the source holds several entries; their conditions need not be identical. Equal values may be shown once.

Target: Glucose transporter (Leishmania mexicana) (UniProt O61059)
Assay: ST_JUDE_LEISH: Cytotoxicity at 2uM final concentration against transgenic Leishmania Mexicana promastigotes LmGT2 that are glucose transport deficient and complemented with the L. Mexicana glucose transporter 2. Activity is measured by DNA content using SYBR green in vitro
Type: functional

| SMILES | inhibition |
| --- | --- |
| CCN(CC)CCN1C(=O)C(O)(c2ccccc2Cl)c2c1cc(C#N)cc2C(F)(F)F (centres undefined) | 4.08% |
| CC[C@H]1CN2CC[C@@H]1C[C@H]2[C@H](O)c1cc(N2CCC(C)CC2)nc2ccc(OC)cc12 | 5.06% |
| O=C(NC1CCC(CN2CCC(c3c[nH]c4ccccc34)CC2)CC1)c1cn(Cc2ccccc2)c2ccccc12 (centres undefined) | -1.09% |
| Cn1nc(C(F)(F)F)cc1-c1ccc(C(=O)NC2CCC(CN3CCC(c4c[nH]c5ccccc45)CC3)CC2)s1 (centres undefined) | 2.24% |
| O=C(c1cc(C(F)(F)F)cc(C(F)(F)F)c1)N1CCC(CCN2CCC3(CC2)C(=O)NCN3c2ccccc2)CC1Cc1ccc(Cl)c(Cl)c1 (centres undefined) | 6.06% |
| O=C(/C=C/c1ccc(Cl)c(Cl)c1)NC1C2CCC1CC(CN1CCC(c3c[nH]c4ccccc34)CC1)C2 (centres undefined) | 2.44% |
| CC[C@H]1CN2CC[C@H]1C[C@H]2[C@@H](O)c1cc(OCCCN(C)C)nc2ccc(OC)cc12 | -0.74% |
| Cc1ccccc1CNCC(O)c1cccc(C(F)(F)F)c1 (centres undefined) | -1.33% |
| O=C(NC1CCC(CN2CCC(c3c[nH]c4ccccc34)CC2)CC1)c1cc(-c2cccc(Cl)c2)n(-c2ccc(Cl)cc2Cl)n1 (centres undefined) | 0.47% |
| CN(c1ccnc(Nc2ccc(CS(C)(=O)=O)cc2)n1)C1CCN(Cc2ccccc2)CC1 | 1.21% |
| CN1C2CCC1c1cc(NC(=O)c3cc(-c4ccc(Cl)cc4)cs3)ccc12 (centres undefined) | 8.52% |
| O=C(/C=C/c1cc([N+](=O)[O-])ccc1Cl)NC1CCC(CN2CCC(c3c[nH]c4ccccc34)CC2)CC1 (centres undefined) | 2.13% |
| CC[C@H]1C[N+]2([O-])CC[C@@H]1C[C@H]2[C@H](O)c1cc(-c2ccccc2)nc2ccc(OC)cc12 | 4.7% |
| COc1cc(CN2CCN(c3ccnc(N(C)C4CCN(C)CC4)n3)CC2)cc(Cl)c1O | 6.73% |
| COc1cc2c(c(OC)c1OC)C[C@H]1c3c(cc4c(c3-2)OCO4)CCN1C | 1.06% |
| CCN1CCC(N2CCC(n3c(C)nc4cc(C(F)(F)F)ccc43)CC2)CC1 | 4.4% |
| COC(=O)c1ccc(CC(C)NCC(O)c2cccc(Br)c2)cc1 (centres undefined) | 2.26% |
| CN1CCC(COC(=O)C(O)(c2ccccc2)c2ccccc2)C1 (centres undefined) | -0.38% |
| CC[C@H]1CN2CC[C@H]1C[C@H]2[C@H](O)c1cc(-c2ccc(F)cc2)nc2ccc(OC)cc12 | 1.25% |
| O=[N+]([O-])c1ccc(Oc2c(Cl)cc(S(=O)(=O)NC3CCC(CN4CCC(c5c[nH]c6ccccc56)CC4)CC3)cc2Cl)c(Cl)c1 (centres undefined) | -1.14% |

| SMILES | inhibition |
| --- | --- |
| COc1ccc(C(=O)C2CC2CN2CC=C(c3c[nH]c4cccc(Br)c34)CC2)cc1 (centres undefined) | 2.11% |
| COC(=O)c1sccc1NC(=S)NC1CCC(CN2CCC(c3c[nH]c4ccccc34)CC2)CC1 (centres undefined) | 0.42% and 1.38% |
| O=C(/C=C/c1ccc(Cl)c(Cl)c1)N(Cc1ccccc1)C1CCC(CN2CCC(c3c[nH]c4ccccc34)CC2)CC1 (centres undefined) | 4.05% |
| CC[C@H]1CN2CC[C@H]1C[C@H]2[C@H](O)c1ccnc2ccc(O)cc12 | 1.04% |
| O=C(NC1CCN(CCc2c[nH]c3ccc(F)cc23)CC1)c1ncc(-c2ccccc2)[nH]1 | 3.98% |
| CN(c1cc(NC(=O)c2cccs2)ccn1)C1CCN(Cc2ccccc2)CC1 | 2.09% |
| Cc1[nH]c2c(C)cc(NS(C)(=O)=O)cc2c1C1CCN(CC2CCN(C(=O)/C=C/c3ccc(Cl)c(Cl)c3)CC2)CC1 | 4.65% |
| CC(=O)N(Cc1cccc(-c2ccc(CNCCc3ccccc3)cc2)c1)C1CCN(Cc2ccccc2)CC1 | 2.97% |
| COc1ccc2[nH]cc(C3CC4CCC(C3)N4CCC3CCN(C(=O)/C=C/c4ccc(Cl)c(Cl)c4)CC3)c2c1 (centres undefined) | 0.71% |
| O=C(NC1CCC(CN2CCC(c3c[nH]c4ccccc34)CC2)CC1)c1ccc(-c2cc(C(F)(F)F)ccc2Cl)o1 (centres undefined) | 3.83% |
| CCCCCCC(CC)c1cc(O)c2c(c1)OC(C)(C)c1ccncc1-2 (centres undefined) | -0.4% |
| Cc1[nH]c2cc(F)ccc2c1C1=CCN(CCCCC2(C)C(=O)Nc3c(F)cccc32)CC1 (centres undefined) | 4.44% |
| CC(=O)C1(c2ccccc2)CCN(CCC2(c3ccc(Cl)c(Cl)c3)CN(C(=O)Nc3cccc(C(F)(F)F)c3)CCO2)CC1 (centres undefined) | 3.14% |
| CC[C@H]1CN2CC[C@@H]1C[C@H]2[C@H](O)c1cc(N2CCC(C(N)=O)CC2)nc2ccc(OC)cc12 | 8.43% |
| COC(=O)c1ccc(CC(C)NCC(O)c2cccc(C(F)(F)F)c2)c(OC)c1 (centres undefined) | 5.25% |
| CC(=O)N(Cc1cccc(-c2cccc(CNCc3ccc4c(c3)OCO4)c2)c1)C1CCN(Cc2ccccc2)CC1 | 7.83% |
| C/C=C1/CN2CC[C@H]1C[C@H]2[C@H](O)c1ccnc2ccc(O)cc12 | -0.61% |
| COc1cccc(C=CC(=O)NC2CCC(CN3CCC(c4c[nH]c5ccccc45)CC3)CC2)c1OC (centres undefined) | 14.2% |
| CC[C@H]1CN2CC[C@H]1C[C@@H]2[C@@H](OC(=O)c1ccc(Cl)cc1)c1ccnc2ccc(OC)cc12 | -1.41% |
